Screening results deposited in PubChem by National Center for Advancing Translational Sciences (NCATS).
Shown are actives, neighbours in structure and some others; about 2.4% of the full set was active somewhere.
AmpC inh no det = blocks E. coli AmpC beta-lactamase in absence of detergent; P00811; hit rate 1.8% among 71,000; Potency, µM (highest dose often 28.7 µM), inactives show at the highest dose activity change, negative = inhibition; AmpC nitrocefin hydrolysis, absorbance 480 nm, no detergent; further: % of control where 0% means no effect
Target sequence (P00811 whole entry, looked up): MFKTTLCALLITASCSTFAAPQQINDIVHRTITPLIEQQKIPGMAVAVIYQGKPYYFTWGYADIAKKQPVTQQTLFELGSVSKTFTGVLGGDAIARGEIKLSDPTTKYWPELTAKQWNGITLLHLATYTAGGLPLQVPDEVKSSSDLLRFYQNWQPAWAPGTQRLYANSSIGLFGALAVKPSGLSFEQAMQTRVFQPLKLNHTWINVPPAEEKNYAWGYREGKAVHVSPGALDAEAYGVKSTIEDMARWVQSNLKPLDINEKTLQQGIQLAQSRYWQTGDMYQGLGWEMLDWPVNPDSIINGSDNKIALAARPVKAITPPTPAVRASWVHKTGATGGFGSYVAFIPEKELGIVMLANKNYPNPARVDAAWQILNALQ
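AmpC, 20 mM phosphate pH 7.0; 15 min cpd preinc, RT; start with nitrocefin (800 uM stock); A480 kinetic read, 20 s intervals, 4 min. No-enzyme wells = negative control.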
Prx2 Sm inh = inhibitors of Schistosoma mansoni peroxiredoxin 2; Potency, µM; S. mansoni Prx2 activity coupled to TGR/GSH (TGR is thioredoxin glutathione reductase), NADPH fluorescence loss, qHTS; AID 448; hit rate 0.07% among 65,000
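Coupled assay in which S. mansoni TGR passes NADPH reducing equivalents via glutathione to Prx2, which reduces H2O2. Compounds were preincubated 15 min at room temperature with 25 nM TGR/50 nM Prx2 mix. Kinetic NADPH fluorescence loss (ex 365/em 450 nm) was monitored.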
Anthrax LT inh = blocks cellular internalization of anthrax lethal toxin; Cells, anthrax lethal toxin internalization, FRET ratio (460/530); Potency, µM (titrated, usually from 40 µM), without a hit: at the highest dose activity change, negative = inhibition, most hits filed as inhibitors; hit rate 0.67% among 70,000; further: on the % scale 0 is the no-effect control and ±100 the full control effect; nearly all actives have a fitted effect of over 50% in size
AmpC det inh = AmpC beta-lactamase inhibition, detergent assay | P00811 | purified AmpC, nitrocefin hydrolysis with detergent | Potency, µM (series often up to 28.7 µM), without a hit: top-dose activity change, negative = inhibition | hit rate 0.09% among 71,000; active means well fitted curve in the direction sought with a large enough effect; inconclusive means small, poorly fitted or top-dose-only effect; further: on the % scale 0 is the no-effect control and ±100 the full control effect
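E. coli AmpC (5.3 nM) in 20 mM phosphate pH 7.0 with 0.01% Triton X-100, preincubated 15 min RT with compound; nitrocefin (2 uL of 800 uM stock) hydrolysis followed by 480 nm absorbance every 20 s over 4 min.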
Active calls of the source: *; i = inactive; ? = inconclusive; · = not tested or not shown; ! = a repeat was not active; [ ] = remark or other dose. Unless noted, the call rests on the fitted dose curve. Potency means the concentration at half of the fitted maximal effect.

SMILES | AmpC inh no det | Prx2 Sm inh | Anthrax LT inh | AmpC det inh
Cc1cc(-c2ccc(N=Nc3cc(S(=O)(=O)O)c4ccccc4c3N)c(C)c2)ccc1N=Nc1cc(S(=O)(=O)O)c2ccccc2c1N | 5µM* | · | ? | 13µM*
Cc1c(C(=O)Nc2ccncc2)sc2nc(-c3ccccc3)cn12 | 22% | >57 | -17% | 12%
COC(=O)c1cc(-c2ccc(OC)c(OC)c2)n[nH]1 | 3% | >57 | -13% | -3%
CCOC(=O)c1cc2sccc2n1CC(=O)N1c2ccccc2CC1C (centres undefined) | 16µM*[single pt active] | >57 | 10% | 0%
COc1cccc(C2CC(c3ccccc3Cl)Nc3nc(N)nn32)c1 (centres undefined) | 64% | >57 | -8% | -3%
O=C(O)[C@@H]1[C@@H](C(=O)Nc2ccccc2)[C@@H]2C=C[C@@H]1O2 | 4%[5.75 µM] | >57 | -4%[8 µM] | -2%[5.75 µM]
COc1ccc(NC(=O)NCCCN2CCCCC2C)cc1 (centres undefined) | -7% | >57 | 1% | -1%
CSSC | -16% | · | -1% | 12%
C=CCn1c2ccccc2c2nnc(SCCCn3c(=O)[nH]c4ccccc43)nc21 | 21% | · | 6.3µM* | -3%
CN1C[C@@H](C(=O)N[C@]2(C)O[C@]3(O)[C@H]4CCCN4C(=O)[C@H](Cc4ccccc4)N3C2=O)C[C@H]2c3cccc4[nH]cc(c34)C[C@@H]21 | 147% | >57 | 13% | -6%
Cn1nc(-c2ccc(Cl)cc2)c2cc(C(=O)N3CCN(c4ccccn4)CC3)sc21 | 4µM*[single pt active] | >57 | ? | 7%
CC(C)C(NS(=O)(=O)c1ccc2c(c1)oc(=O)n2C)C(=O)N1CCN(C2CCCCC2)CC1 (centres undefined) | 17% | >57 | 6% | 5%
Cn1nc(-c2ccc(Cl)cc2)c2cc(C(=O)NCCCN3CCOCC3)sc21 | 124% | >57 | 2.5µM* | 13%
C=C(CC(=O)OC)C[C@]1(CC(=O)OC)CC2(CC=C(C)C)C(=O)C(C(=O)c3ccccc3)=C(OC(=O)c3ccc(Br)cc3)C(CC=C(C)C)(C1)C2=O (some centres undefined) | · | · | 1%[8 µM] | ·
C[C@H](Cc1ccc(O)c(O)c1)[C@@H](C)Cc1ccc(O)c(O)c1 | -24% | >57 | 16µM*! | -5%
C[C@@H]1Cc2cc3c(cc2C(c2ccc(N)cc2)=NN1)OCO3 | -8% | >57 | ? | -3%
O=c1cc(-c2ccccc2O)oc2c(O)c(O)ccc12 | ? | ? | ? | -7%
CO[C@]1(NC(=O)Cc2cccs2)C(=O)N2C(C(=O)O)=C(COC(N)=O)CS[C@H]21 | 5µM* | >26 | 5µM* | 5µM*
CCOC(=O)c1c(NC(=O)CN2CCN(c3ccccn3)CC2)sc2c1CCCC2 | 12% | >57 | -11% | -12%
COCCn1c(=O)c(-c2ccc(OC)cc2)nc2cnc(N3CCOCC3)nc21 | 17% | >57 | ? | -4%
OCc1ccncc1.OCc1ccncc1.[Cl][Pt]([Cl])([Cl])[Cl] | 0%[5.75 µM] | ? | ? | -10%[5.75 µM]
Cc1ccc(S(=O)(=O)CC(=O)Nc2ccc(S(=O)(=O)Nc3onc(C)c3C)cc2)cc1 | -3% | >57 | -1% | -3%
COC(=O)c1cccc(C(=O)Nc2ccc(C)cc2)n1 | 23% | >57 | 5µM* | -4%
O=C(CSCc1ccc(Cl)cc1)c1ccco1 | 10µM*[single pt active] | >57 | -20% | 17%
CCOC(=O)N1CCN(c2c(NCc3ccccc3OC)c(=O)c2=O)CC1 | 4µM*[single pt active] | >57 | ? | 13%
SMILES | AmpC inh no det | Prx2 Sm inh | Anthrax LT inh | AmpC det inh
C[N+](C)(C)CCC(=O)c1cccc2ccccc12 | 0% | >57 | 25µM* | -3%
O=C(N1CCOCC1)C1(c2ccccc2)CCNCC1 | -12%[5.75 µM] | >57 | 10%[8 µM] | 0%[5.75 µM]
CCN(CC)CCCC(C)n1c(-c2ccccc2)nc2c(N3CCOCC3)nc(C)nc21 (centres undefined) | 51% | · | 18% | 10%
Cc1nonc1NC(=O)CSc1nc(C2CCCCC2)nc2ccccc12 | -13% | >57 | ? | -2%
Cc1ccc(-c2nn3c(C)nnc3s2)cc1NC(=O)COc1ccc(Cl)cc1 | 17% | >57 | -11% | 13%
C/C(CCN1CCCc2nc(C)c(C)cc21)=N\OC[C@@H](O)COCc1ccco1 | · | · | 8%[8 µM] | ·
COc1ccc2cc3cc(C(=O)NCc4ccc5c(c4)OCO5)oc3nc2c1 | 3% | >57 | 9% | -2%
O=C(OCC(=O)c1cccs1)c1ccc(NC(=O)c2ccco2)cc1 | 16µM*[single pt active] | >57 | -6% | 9%
Cn1c(=O)c(=O)n(C)c2cc(S(=O)(=O)CCC(=O)N3CCOCC3)ccc21 | 4µM*[single pt active] | >57 | -10% | 12%
CCCC(=O)Nc1ncnc2c1ncn2[C@@H]1O[C@H]2COP(=O)(O)O[C@@H]2[C@@H]1OC(=O)CCC | 5%[12.8 µM] | >57 | 3%[3.58 µM] | -1%[12.8 µM]
CCCN1C(=O)c2cc(C(=O)Nc3ccccc3CC)ccc2C1O (centres undefined) | 4µM*[single pt active] | >57 | -11% | 13%
Cc1nc(N(C)C)c2sc(=S)n(C)c2n1 | 4µM*[single pt active] | >57 | -5% | 7%
O=C(C1CCN(S(=O)(=O)c2cccc3cccnc23)CC1)N1CCCC1 | -2% | >57 | 21% | 4%
OCCN1CCN(c2ncnc3c2sc2nc(N4CCOCC4)c4c(c23)CCC4)CC1 | 43% | >57 | 10µM* | -1%
COc1ccc(O)c(-c2cc(-c3cccc(Br)c3)n[nH]2)c1 | -20% | · | ? | 17%
O=C(Oc1ccc(S(=O)(=O)F)cc1F)c1ccccc1Cl | -11%[5.75 µM] | >57 | 3%[8 µM] | -6%[5.75 µM]
Cc1cc(Cc2cc(C)cc(C(C)(C)C)c2O)c(O)c(Cc2cc(C)cc(C(C)(C)C)c2O)c1 | -25%[5.75 µM] | >57 | 3.2µM* | -2%[5.75 µM]
C/C(=C\C(=O)c1ccc(C)cc1)Nc1cccc(O)c1 | -6% | · | 10µM* | 9%
CNC1=C(Br)C(=O)c2ccncc2C1=O | -5% | · | ? | 17%
CC(C)[C@@]1(NC(=O)[C@@H]2C[C@H]3c4cccc5[nH]cc(c45)C[C@@H]3N(C)C2)O[C@@]2(O)[C@H]3CCCN3C(=O)[C@@H](Cc3ccccc3)N2C1=O | 121% | >57 | ? | -4%
O=C1CC(N2CCC(c3nc4ccccc4[nH]3)CC2)C(=O)N1Cc1ccccc1 (centres undefined) | 36% | >57 | 0% | -3%
COc1cccc(-c2nccc(-n3ccnc3)n2)c1 | 10µM* | >57 | ? | 13µM*
CC(C)N[C@@H](C)Cc1ccc(I)cc1 | 1% | >57 | -4% | -2%
CCn1c(NC(=O)c2cccc(Cn3cc(Cl)cn3)c2)nc2ccccc21 | 4µM*[single pt active] | >57 | 1% | 19%
COc1ccc(NC(=O)NCCCN2CCCC2=O)cc1 | 4µM*[single pt active] | >57 | -2% | 11%
Cn1nc(-c2ccc(Cl)cc2)c2cc(C(=O)N3CCCC3)sc21 | 42% | >57 | ? | 11%
Cn1nc(-c2ccc(Cl)cc2)c2cc(C(=O)N3CCN(c4ccccc4)CC3)sc21 | 4µM*[single pt active] | >57 | ? | 13%
COC(=O)c1ccc(-c2nn(C)c(=O)c3ccccc23)cc1 | 4µM*[single pt active] | >57 | -15% | 11%
N#CC(C#N)=NNc1cccc(Cl)c1 | · | · | 2.5µM* | ·
